Measurements: PubChem BioAssay (NCI)
About 83,000 compounds went through this panel and 20% of them were active in at least one assay; those are over-represented in the sample as a whole.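 How to read the values: 0–100, growth inhibition (40 = 60% inhibited); 0, no net growth; -100 to 0, cell death (-40 = 40% of starting cells died; -100 = all dead).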 Activity calls are given as the source filed them.

What follows are compounds tested on UO-31 renal (assay: NCI-60 one-dose screen, 48 h (100 = growth as untreated, 0 = no growth, -100 = all killed)). Details: 10 µM unless noted.
Procedure: Growth inhibition of the UO-31 human tumor cell line is measured as a screen for anti-cancer activity. Cells are grown in 96 well plates and exposed to the test compound for 48 hours. Compounds are tested at a single concentration, which is 10^-5 M for most compounds. The reported endpoint is percent growth (GI% or GIPRCNT), where numbers from 0 - 100% represent growth inhibition, and numbers from -100% - 0 represent cell death. For example, a value of 40 represents 60% growth inhibition. A value of 0 means no net growth occurred over the course of the experiment. A value of -40 indicates 40% of cells at the beginning of the experiment died by the end of the experiment. A value of -100 means all cells are dead at the end of the experiment.
NCI-60 Human Tumor Cell Lines Screen was performed using the standard one-dose NCI protocol, which is described in more detail at https://dtp.cancer.gov/discovery_development/nci-60/default.htm.
Compounds with GIPRCNT values below 10 were considered active. Activity score was based on GIPRCNT using the following formula: […]
Score is 0 for GIPRCNT values of 100 or above, 50 for GIPRCNT values of 0, and 100 for GIPRCNT values of -100.
With `COc1ccc(Oc2[nH]n(C3=Nc4ccccc4Sc4ccccc43)c(=O)c2C#N)cc1` the growth was 87.9% (inactive). With `CCCCCCCCCCCCCCCCC(=O)O.CCCCCCCCCCCCCCCCCC(=O)O.CCCCCCCCCCCCCCCCCC(=O)O.CCCCCCCCCCCCCCCCCC(=O)O.CCCCCCCCCCCCCCCCCC(=O)O.CO[CH-]OC12COC1CC(O)C1(C)C(O)C(OC(C)O)C3=C(C)C(OC(=O)C(O)C([NH-])c4ccccc4)CC(O)(C(OC(=O)c4ccccc4)C21)C3(C)C.[Cu+].[Zn].[Zn].[Zn].[Zn].[Zn]` (stereo not given) the growth was 27.2% (inactive). With `CCCCCCCCCC(C)NC(=O)CCl` (stereo not given) the growth was 83.7% (inactive). With `CCCCCCCCC1OC1CCCCCCCC(=O)O` (stereo not given) the growth was 96.7% (inactive). With `CC(C)(C)c1cc(C[P+](c2ccc(Cl)cc2)(c2ccc(Cl)cc2)c2ccc(Cl)cc2)cc(C(C)(C)C)c1O` the growth was 64.4% (inactive). `Cc1c(CN(C)C)cc(C(C)C)cc1C(C)C` was tested, and the growth was 108% (inactive). In the case of `COc1ccccc1Cn1cc2c(c1)-c1oncc1CC2`, the growth was 31.6% (inactive). For `COc1ccc2cn3c4ccc(O)cc4[nH]c(=O)c3c2c1`, the growth was 23.6% (inactive). `Oc1ccccc1\C=N/N=C/C=C/c1ccccc1` was tested, and the growth was 51.7% (inactive). For `COc1ccc(NC(=O)/C=C(C)/C=C/C=C(C)/C=C/C2=C(C)CCCC2(C)C)cc1`, the growth was 53% (inactive). For `COC(=O)c1ccc2[nH]c(O)c(C(=Nc3ccc(N(C)C(=O)CN4CCN(C)CC4)cc3)c3ccc([N+](=O)[O-])cc3)c2c1`, the growth was 65.6% (inactive). With `CCCC(=O)NNc1[nH]c(-c2ccc(OC)cc2)cc1C(=O)OCC` the growth was 85.8% (inactive). With `O=C(/C=C1\C(=O)N(Cc2ccc([N+](=O)[O-])cc2)c2ccccc21)c1ccc(OCCN2CCCC2)cc1` the growth was 40.8% (inactive). In the case of `CC(=O)c1nn(-c2ccc(C)cc2)cc1C(=O)c1cc2c(ccc3ccccc32)oc1=O`, the growth was 65.2% (inactive). `CCOc1nc(-c2ccccc2)cc2c(O)c(C(=O)N/N=C/c3ccccc3O)[nH]c(=O)c12` was tested, and the growth was 73.5% (inactive). `CC1(C)CC(=O)C2=C(C1)Oc1nc(N)c(C#N)c(N)c1C2c1ccc(F)cc1` (stereo not given) was tested, and the growth was 181% (inactive). In the case of `COc1cc2ncnc(-n3ncc4cc(NC(=O)Nc5ccc(Cl)c(Cl)c5)ccc43)c2cc1OC`, the growth was -17.2% (active). With `CSC1=Nc2c(c(C)c(-c3ccccc3)n2CCCCl)C2=NC(=O)CN12` the growth was 57.2% (inactive). For `CCCCCCCCCCCCc1ccc([N+](CC)(CC)CC)cc1`, the growth was 78.7% (inactive). For `C[C@H]1C[C@@H](n2cnc3c(N)nccc32)[C@H](O)[C@@H]1O`, the growth was 167% (inactive). In the case of `Cc1ccc2c(O)c(O)cc(NC(C)CCCN)c2n1` (stereo not given), the growth was 96.8% (inactive). In the case of `COc1cc(CCNc2cnc3cc(N)cc(N)c3n2)cc(OC)c1`, the growth was 90.9% (inactive). With `Cn1c2ccccc2c2ccccc21` the growth was 75% (inactive). With `O=C1N/C(=N\c2nnc(-c3ccc(O)cc3)s2)S/C1=C\c1ccccc1O` the growth was 72.4% (inactive). With `O=C(/C=C/c1cccc(O)c1)c1cccc(-n2cc(-c3ccc(Cl)cc3)[nH]c2=O)c1` the growth was -78.3% (active). In the case of `CCCCCCCCc1ccc(CCC(N)(CO)CO)cc1`, the growth was -7.93% (active). In the case of `CCCCCCCCCC[N+](C)(C)N`, the growth was 90.3% (inactive). With `CC(=O)OCC(=O)[C@@]1(O)[C@H](C)C[C@H]2[C@@H]3C=C(C)C4=Cc5c(cnn5-c5ccc(F)cc5)C[C@]4(C)[C@H]3[C@@H](O)C[C@@]21C` the growth was 3.92% (active). With `Nc1nc(-c2cccc(Br)c2)cc(-c2cc3ccccc3oc2=O)n1` the growth was 64.2% (inactive). With `CC1(C)C(O)NC(Cl)=C(C#N)C1(C#N)C#N` (stereo not given) the growth was 81.3% (inactive). With `C=CCN(C)C` the growth was 93.3% (inactive). For `CCN(CCO)CCNc1ccc(C)c2sc3cc(OC)ccc3c(=O)c12`, the growth was 49.4% (inactive). In the case of `Cc1ccc([C@@H]2C[C@H](O)Cc3ccccc3N2)s1`, the growth was 94.5% (inactive). For `OCCN1CCN(CC/C=C2/c3ccccc3Sc3ccc(C(F)(F)F)cc32)CC1`, the growth was 40.1% (inactive). `C/C=C/C/C=C/[C@H](C)C[C@H](O)[C@@H]1C[C@@H]2O[C@H]2/C=C/[C@@H]2OC(C)(C)O[C@H]2/C=C/C[C@H](C)CC(=O)O1` was tested, and the growth was 5.37% (active). For `COc1cc(-c2nc(/C=C3/C(=O)Nc4ccccc43)c3ccccn23)cc(OC)c1OC`, the growth was 41.9% (inactive). In the case of `CC1CCCCC[N+]12CCCC2` (stereo not given), the growth was 88.8% (inactive). For `CCCCCCCCCCCCCCCCNC(=S)N/N=C/c1ccc(OC)cc1`, the growth was 78% (inactive). `COc1ccc2c(c1)cn1c3ccc(O)cc3[nH]c(=O)c21` was tested, and the growth was 23.3% (inactive). In the case of `Cc1cc(CSc2ccc(Cl)cc2)ccc1N`, the growth was 29.4% (inactive).
